High-throughput results: PubChem, several laboratories
14-3-3 Bad inh: inhibitors of 14-3-3 zeta/Bad binding, primary screen, biochemical, TR-FRET, bovine 14-3-3 zeta; hit rate 0.71% among 220,000; TR-FRET 14-3-3zeta/Dy647-pBad peptide displacement, 1 h; 14-3-3 protein zeta/delta (Bos taurus), P63103; AID 781, 2007; inhibition, % at 21.7 µM;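 active = inhibition above about 70%, limit read from the data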
Target sequence (P63103 whole entry, looked up): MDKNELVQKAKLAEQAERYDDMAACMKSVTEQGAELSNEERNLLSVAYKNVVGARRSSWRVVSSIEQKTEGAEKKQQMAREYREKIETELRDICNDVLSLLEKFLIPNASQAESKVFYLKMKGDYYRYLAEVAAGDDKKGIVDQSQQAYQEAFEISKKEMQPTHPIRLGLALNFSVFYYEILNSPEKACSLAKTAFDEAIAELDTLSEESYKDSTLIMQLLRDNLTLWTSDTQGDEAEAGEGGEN
eIF4E 4G PPI: eIF4E–eIF4G protein interaction inhibitors, primary screen, biochemical, uHTS, TR-FRET, eIF4GI fragment; Eukaryotic translation initiation factor 4E (Mus musculus) + Eukaryotic translation …; TR-FRET eIF4E-eIF4GI(517-606) binding, 2 h; inhibition, % at 21.7 µM; hit rate 0.37% among 220,000; AID 782, 2007;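 active = inhibition above about 30%, limit read from the data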
MCL1-BIM inh: inhibitors of MCL1 binding to BIM-BH3, primary screen, biochemical, fluorescence polarization; Induced myeloid leukemia cell differentiation protein Mcl-1 (Homo sapiens), Q07820; GST-MCL1 / FITC-Bim-BH3 fluorescence polarization; inhibition, % at 10.9 µM; hit rate 0.68% among 320,000;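 active = inhibition above the mean inhibition of all tested compounds plus 3 SD, set per campaign, cut at about 40% in these data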;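 note: higher means more loss of mP so more displacement of Bim peptide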
Target sequence (Q07820 whole entry, looked up): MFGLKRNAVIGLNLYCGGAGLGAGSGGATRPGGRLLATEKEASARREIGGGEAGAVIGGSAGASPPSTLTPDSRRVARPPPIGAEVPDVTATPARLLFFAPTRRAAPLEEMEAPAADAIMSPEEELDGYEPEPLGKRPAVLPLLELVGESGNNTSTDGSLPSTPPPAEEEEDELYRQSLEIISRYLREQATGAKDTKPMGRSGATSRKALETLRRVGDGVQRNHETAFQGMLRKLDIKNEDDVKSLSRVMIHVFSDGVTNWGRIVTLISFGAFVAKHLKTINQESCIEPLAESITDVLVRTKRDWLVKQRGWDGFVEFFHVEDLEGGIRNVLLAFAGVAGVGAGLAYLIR
Mcl1 Noxa PPI: Mcl-1/Noxa binding inhibitors, primary screen, biochemical, TR-FRET, 1536-well; hit rate 1.5% among 220,000; inhibition, % at 21.7 µM; TR-FRET Mcl-1/Noxa peptide binding, 2 h; Induced myeloid leukemia cell differentiation protein Mcl-1 (Homo sapiens), Q07820;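 active = compounds that cut the protein-peptide binding signal by more than 50% relative to plate controls in a single-dose test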;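 note: His-tagged Mcl-1 with rhodamine Noxa BH3 peptide and terbium anti-His antibody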
Mcl-1 Bim block: inhibitors of Bim peptide binding to Mcl-1, primary screen, biochemical, bead-based flow cytometry, multiplex; Induced myeloid leukemia cell differentiation protein Mcl-1 (Homo sapiens), Q07820; Bim peptide-Mcl-1 binding; inhibition, % at 10 µM; hit rate 0.1% among 190,000; in the data active = inhibition above about 40%
Mcl1-Bid inh: Mcl-1/Bid binding inhibitors, primary screen, biochemical, TR-FRET, 1536-well | Induced myeloid leukemia cell differentiation protein Mcl-1 (Homo sapiens), Q07820 | TR-FRET Mcl-1/Bid-Dy647 peptide binding | inhibition, % at 21.7 µM | hit rate 0.97% among 220,000 | AID 1021, 2008;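 active = compounds that cut the binding signal by more than half at the single screening dose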;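 note: His-tagged Mcl-1 with europium anti-His antibody binding Bid BH3 peptide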
Of the large screens only hits and unclear results are named; the others gave an inactive call; [ ] = dose if it differs, or a comment. The list is not random: actives were taken first. Their share in the collection is about 2.6%.

O=C(O)c1ccccc1NS(=O)(=O)c1ccc(NNC(=S)Nc2ccc(OC(F)F)cc2)c([N+](=O)[O-])c1	Mcl1 Noxa PPI 112.1, Mcl1-Bid inh 94.7 (no result: MCL1-BIM inh)
O=C(O)CSc1c2c(nc3cc(C(=O)N4CCOCC4)ccc13)CCCC2	14-3-3 Bad inh 82
CN(C)S(=O)(=O)c1cccc(NC(=O)c2cc3c(=O)n4ccccc4nc3s2)c1	Mcl1-Bid inh 69
CCOc1cnn(Cc2ccccc2)c(=O)c1SCc1ccccc1	Mcl1 Noxa PPI 70.2
CC(C)c1[nH]nc2c1C(c1cccnc1)C(C#N)=C(N)O2 (configuration not stated)	Mcl1-Bid inh 92.3
COC(=O)CCCC1=CC2=CC(=O)C(C)(OC(=O)c3cccs3)C(=O)C2=CN1c1ccc(OC)cc1 (configuration not stated)	none (no result: Mcl-1 Bim block)
COc1cc(C2Nc3cccc4cccc(c34)N2)cc(OC)c1OC(C)=O	MCL1-BIM inh 46, Mcl1 Noxa PPI 82
Cc1ccc(OCCCC(=O)Nc2ccccc2C(F)(F)F)cc1	Mcl1 Noxa PPI 74
COc1ccc(-c2nnc(-c3cc4c(ccc5ccccc54)oc3=O)o2)cc1	14-3-3 Bad inh 72, Mcl1 Noxa PPI 64
C[C@@H]1Cc2c(O)c(O)cc(O)c2C(=O)O1	none (no result: Mcl-1 Bim block)
Cc1[nH]nc2c1C1(CCN(Cc3ccccc3)CC1)C(C#N)=C(N)O2	none
Cc1c(C=O)c(Cl)n(C)c(=O)c1C#N	Mcl1 Noxa PPI 55
CCCCCOCC1CC(C/C(C)=N/Nc2nc(-c3ccccc3)cs2)C(=O)O1 (configuration not stated)	14-3-3 Bad inh 81
O=c1c2cc(N3CCOCC3)ccc2[nH]c(=S)n1Cc1cccc(Cl)c1	none
Cc1ccc(N(CC(=O)NC(C)(C)C)C(=O)CNC(=O)c2cccs2)cc1C	none
Cn1ccsc1=NC(=O)c1cccc(C#N)c1	none (no result: 14-3-3 Bad inh, eIF4E 4G PPI, Mcl1 Noxa PPI, Mcl-1 Bim block, Mcl1-Bid inh)
CCCCCCCCCC(=O)N/N=C/c1ccc(C)s1	eIF4E 4G PPI 52[fluorescence artefact?]
Cc1ccc(S(=O)(=O)N2CCOCC2)cc1C(=O)N1C(=O)c2cccc(N)c2C1=O	Mcl1-Bid inh 97
COc1ccc(N=c2ssnc2Cl)cc1	eIF4E 4G PPI 30.3
COc1cccc(/C=C/C(=O)OCC(=O)Nc2nnc(-c3ccccc3)o2)c1	none (no result: 14-3-3 Bad inh, eIF4E 4G PPI, Mcl1 Noxa PPI, Mcl-1 Bim block, Mcl1-Bid inh)
CNS(=O)(=O)c1ccc(OC)c(-c2nnc3c4ccccc4c(C)nn23)c1	14-3-3 Bad inh 92
Cc1ccc(C(=O)Nc2ccc(N3CCCC3)cc2)c(C)c1	Mcl1 Noxa PPI 75
O=C(Nc1sc2c(c1C(=O)c1ccccc1)CCCC2)c1cccnc1	none
CCOc1cc(CN2CCC(n3nccc3NC(=O)C3CC3)CC2)ccc1O	none (no result: 14-3-3 Bad inh, eIF4E 4G PPI, Mcl1 Noxa PPI, Mcl-1 Bim block, Mcl1-Bid inh)
Cn1nc(-c2ccccc2)cc1NS(=O)(=O)c1ccccc1	none (no result: Mcl-1 Bim block)
CN1CCN(c2ccc(NC(=O)COc3ccccc3Cl)cc2)CC1	Mcl1-Bid inh 63
Cc1cc(C)cc(OCC(=O)Nc2ccc(N3CCCC3)cc2)c1	14-3-3 Bad inh 100[fluorescence artefact?], Mcl1 Noxa PPI 67
CCOCCn1c(=NC(=O)/C=C/c2ccccc2Cl)sc2cc(NC(C)=O)ccc21	Mcl1-Bid inh 61
Cc1cccc(N(C(=O)c2snc(C(N)=O)c2N)C(C(=O)NCC2CCCO2)c2ccc3ncccc3c2)c1 (configuration not stated)	none (no result: 14-3-3 Bad inh, eIF4E 4G PPI, Mcl1 Noxa PPI, Mcl-1 Bim block, Mcl1-Bid inh)
Cc1cccc(C(=O)Nc2ccnc(-c3ccncc3)n2)c1	none
COc1cc(CNCc2ccccn2)ccc1OCc1ccc(Cl)cc1	none
O=c1c2ccccc2sc2nc(C3CCCCC3)n(Cc3ccco3)c(=O)c12	14-3-3 Bad inh 73, Mcl1-Bid inh 67 (no result: MCL1-BIM inh)
COc1ccc(C(=O)O)cc1NC(=S)NC(=O)c1ccc(-c2ccc(Cl)cc2)o1	Mcl1 Noxa PPI 75 (no result: MCL1-BIM inh)
COc1ccc(Cl)c2sc(N3CCN(C(C)=O)CC3)nc12	none (no result: 14-3-3 Bad inh, eIF4E 4G PPI, Mcl1 Noxa PPI, Mcl-1 Bim block, Mcl1-Bid inh)
CC(C)COc1ccc(C(=O)CCN2CCCCC2)cc1	14-3-3 Bad inh 79
NC1=NC(=O)/C(=C\c2ccsc2)S1	eIF4E 4G PPI 63
Cc1ccc(S(=O)(=O)N2CCN(CC(=O)N(CC(C)C)c3c(N)n(CC(C)C)c(=O)[nH]c3=O)CC2)c(C)c1	none
CC1CCCC(NC(=O)CSc2nnc(C(F)(F)F)n2C)C1C (configuration not stated)	none (no result: 14-3-3 Bad inh, eIF4E 4G PPI, Mcl1 Noxa PPI, Mcl-1 Bim block, Mcl1-Bid inh)
Cn1c2c(c(=O)n(C)c1=O)C(NS(=O)(=O)c1ccc(Cl)cc1)(C(F)(F)F)C(=O)N2 (configuration not stated)	Mcl1 Noxa PPI 53
CCOC(=O)Cc1csc(NC(=O)c2sc3nc4c(C)cc(C)cc4cc3c2N)n1	Mcl1 Noxa PPI 64
Cc1ccc(OCC(=O)Nc2ccc(N3CCCC3)cc2)cc1C	14-3-3 Bad inh 74[fluorescence artefact?], Mcl1 Noxa PPI 81
CCCCn1c(N)c(NCc2ccccc2OC)c(=O)[nH]c1=O	none
CCN(CC)C(=O)C1CCCN(Cc2ccc3ccccc3c2)C1 (configuration not stated)	none (no result: 14-3-3 Bad inh, eIF4E 4G PPI, Mcl1 Noxa PPI, Mcl-1 Bim block, Mcl1-Bid inh)
COc1cc(/C=c2\sc3nc(-c4ccncc4)nn3c2=O)ccc1OC(C)=O	Mcl1 Noxa PPI 70 (no result: MCL1-BIM inh)
CCCCNC(=O)C1CCN(S(=O)(=O)N2CCCCCC2)CC1	none
CC(=O)c1sc(-c2ccc(Cl)cc2)cc1N	Mcl1-Bid inh 56 (no result: Mcl-1 Bim block)
CC(C)(C)c1nc2ccccc2c2nnc(SCC(=O)Nc3nccs3)n12	none
O=C(NC1CCOc2ccccc21)c1ccc(Cl)nc1 (configuration not stated)	none (no result: 14-3-3 Bad inh, eIF4E 4G PPI, Mcl1 Noxa PPI, Mcl-1 Bim block, Mcl1-Bid inh)
CC(C)(C)NC(=O)C(=O)NNC(=O)c1cccc(F)c1	none
OCC[C@H]1C[C@@H](O)[C@H](O)[C@]2(OCc3ccccc32)O1	none (no result: 14-3-3 Bad inh, eIF4E 4G PPI, Mcl1 Noxa PPI, Mcl-1 Bim block, Mcl1-Bid inh)
O=C(c1cc2cc(Cl)ccc2[nH]1)N1CCN(Cc2ccc3c(c2)OCO3)CC1	none (no result: 14-3-3 Bad inh, eIF4E 4G PPI, Mcl1 Noxa PPI, Mcl-1 Bim block, Mcl1-Bid inh)
Cc1ccc(C(=O)O)cc1NC(=S)NC(=O)c1ccc(-c2ccc(Cl)cc2)o1	none (no result: Mcl-1 Bim block)
O=c1c2c(nc3cc(-c4ccc(F)cc4)[nH]n13)CCCC2	Mcl1 Noxa PPI 51.5
Cc1ccc(NC(=O)COC(=O)c2ccc(Cl)nc2)cc1S(=O)(=O)N1CCCCC1	none (no result: 14-3-3 Bad inh, eIF4E 4G PPI, Mcl1 Noxa PPI, Mcl-1 Bim block, Mcl1-Bid inh)
Cn1cc([N+](=O)[O-])c(C(=O)Nc2cc(Oc3cccnc3)cc([N+](=O)[O-])c2)n1	14-3-3 Bad inh 74
CC(C)=NOC(=O)c1c(C)noc1-c1snnc1C	none (no result: Mcl-1 Bim block)
CC(C)c1ccccc1-n1c(SCc2cc(=O)oc3ccc4ccccc4c23)nnc1-c1cccnc1	none
